About 580 (24%) of roughly 2,400 compounds were called active. The list is a sample of the results. Values without a mark were called inactive.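 Rule for the calls: active = activity change at or above the mean plus 3 SD of buffer wells without dofetilide, per plate; inactive = the rest.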

The target in this assay is Potassium voltage-gated channel subfamily KQT member 2 (Rattus norvegicus) (UniProt O88943). As to the kind of experiment: rat KCNQ2 channel activation by compounds alone, confirmation, counter-screen for hERG block protector project, cell-based, CHO, FluxOR thallium flux (AID 1942).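 Note: normalized value minus buffer-control mean plus three SD of buffer wells.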 As to conditions: CHO-KCNQ2 cells, FluxOR thallium flux fluorescence; at 10 µM; hits give high values.
Sequence of Potassium voltage-gated channel subfamily KQT member 2 (Rattus norvegicus) (O88943 whole entry, looked up): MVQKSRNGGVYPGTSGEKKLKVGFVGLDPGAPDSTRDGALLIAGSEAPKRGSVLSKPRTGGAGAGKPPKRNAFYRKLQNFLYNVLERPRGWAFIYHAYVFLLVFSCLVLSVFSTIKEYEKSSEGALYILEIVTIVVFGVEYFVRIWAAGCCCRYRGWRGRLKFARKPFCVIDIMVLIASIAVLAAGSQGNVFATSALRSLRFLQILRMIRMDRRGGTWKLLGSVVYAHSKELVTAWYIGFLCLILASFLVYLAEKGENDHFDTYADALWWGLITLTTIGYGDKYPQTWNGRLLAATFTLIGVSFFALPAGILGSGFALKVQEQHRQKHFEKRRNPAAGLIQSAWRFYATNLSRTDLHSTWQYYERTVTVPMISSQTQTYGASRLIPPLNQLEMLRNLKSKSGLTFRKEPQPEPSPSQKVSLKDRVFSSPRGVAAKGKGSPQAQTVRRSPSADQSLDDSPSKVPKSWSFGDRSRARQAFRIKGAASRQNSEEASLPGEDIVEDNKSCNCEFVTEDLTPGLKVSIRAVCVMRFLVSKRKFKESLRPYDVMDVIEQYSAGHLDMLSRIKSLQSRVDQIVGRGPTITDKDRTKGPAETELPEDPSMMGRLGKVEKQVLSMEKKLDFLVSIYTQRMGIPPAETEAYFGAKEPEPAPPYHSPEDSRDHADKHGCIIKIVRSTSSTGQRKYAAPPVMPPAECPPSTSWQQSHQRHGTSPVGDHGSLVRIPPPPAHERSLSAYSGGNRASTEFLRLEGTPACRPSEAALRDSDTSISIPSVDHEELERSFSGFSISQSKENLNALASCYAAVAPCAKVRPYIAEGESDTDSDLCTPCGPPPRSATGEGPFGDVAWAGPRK
In the case of `Cc1nn(-c2ccc(Cl)nn2)c(=O)c2ccccc12`, the activity change, less the hit threshold is -19.3%. With `CC(=O)c1ccc2c3c(cccc13)CC2`, the activity change, less the hit threshold was -12.7%. For `Cc1ccc(C(C)NC(=O)c2ccc3c(c2)OCO3)cc1C` (configuration not stated) the value was 27.1% (active); for `COc1ccc(C(=O)NNC(=O)C(=O)NC2CCCCC2)cc1`, -1.7%. As for `CN(C(=O)c1ccc(Cl)c(S(=O)(=O)N2CCOCC2)c1)c1ccccc1C(=O)O`, the activity change, less the hit threshold is -1.7%.

In the case of `O=[N+]([O-])c1cccc(NC(=S)Nc2nc(-c3ccccc3Cl)cs2)c1`, the activity change, less the hit threshold was -7.3%. In the case of `COC(=O)c1c(N2C(=O)CC(Sc3ncccc3C(=O)O)C2=O)sc(C)c1C` (configuration not stated), the activity change, less the hit threshold is -12.9%. Consider `CC(=O)NC1C(Oc2ccccc2C)OC(CO)C(O)C1O` (configuration not stated), for which the activity change, less the hit threshold is -8.8%. As for `CC(=O)NC(CSC(CC(=O)c1ccco1)c1ccc(C)cc1)C(=O)O` (configuration not stated), the activity change, less the hit threshold is -4.9%.

On to `CC12CN3CC(C)(CN(C1)C3c1ccc3c(c1)OCO3)C2=O` (configuration not stated), for which the activity change, less the hit threshold is -15.9%. Consider `COc1ccc(COC(=O)C2CCN(S(=O)(=O)c3cccs3)CC2)cc1`, for which the activity change, less the hit threshold is -20.1%. Take `COc1ccc(C(=O)N(CN2CCCC2=O)c2ccc(C)cc2)cc1`: the activity change, less the hit threshold was -3.9%. As for `CC(C)(C)c1ccc(C(=O)NC(=S)Nc2nc3c(s2)CCCC3)cc1`, the activity change, less the hit threshold is 10% (active).

For the compound `CCOC(=O)N/N=C/C=C/c1ccccc1[N+](=O)[O-]`, the activity change, less the hit threshold was 5.2% (active). In the case of `O=C(c1cccs1)N1CCN=C1SCc1ccccc1`, the activity change, less the hit threshold is -22.6%. On to `CC(=O)Nc1ccc(S(=O)(=O)N2CCC(C(=O)O)CC2)cc1`, for which the activity change, less the hit threshold is -26.7%. Under `Cc1ccc(C(=O)NC(=S)N2CCN(c3cc(C)ccc3C)CC2)cc1` stands -8.7%; under `Cc1[nH]n(-c2ccc(Cl)cc2)c(=O)c1/C=N/c1nnc(-c2ccccc2)s1`, 170% (active). For the compound `COc1cccc(CN(C)CC2CCCN(CCc3ccc(Cl)cc3)C2)c1OC` (configuration not stated), the activity change, less the hit threshold is -26.8%. As to `Cn1c(CNC(=O)CNC(=O)c2ccc(F)cc2)cc(=O)n(C)c1=O`, the activity change, less the hit threshold was -10.8%. For the compound `CN(C)CCOC(=O)C1(c2ccccc2)CCCC1`, the activity change, less the hit threshold was -12.9%. For `COCCNC(=O)CN(C(=O)c1ccc(N2CCCC2)nc1)c1ccccc1` the value was -18.5%. `CCc1ccc(/C=C/C(=O)C2C(=O)c3ccccc3C2=O)cc1`: the activity change, less the hit threshold is 37.2% (active). For the compound `CN(C)/C=C/C(=O)c1ccc(Cl)cc1Cl`, the activity change, less the hit threshold is -15.1%. Under `COc1cccc(C=NCCCN=Cc2cccc(OC)c2O)c1O` stands 6% (active). For `O=C(O)c1ccc(N=NNc2cccc([N+](=O)[O-])c2)cc1` the value was 2.2% (active). Under `NC(=O)[C@@H]1CCCN1Cc1nc(Cc2ccccc2Cl)no1` stands -17.5%; under `O=c1c([N+](=O)[O-])c(N2CCCCC2)c2ccccc2n1-c1ccccc1`, -20.7%. Consider `O=C(c1ccc2c(c1)N(Cc1ccccc1F)C(=O)c1ccccc1S2(=O)=O)N1CCCC1`, for which the activity change, less the hit threshold was -23.2%.

For `CC(=O)n1nc(-c2ccncc2)nc1SCC(=O)Nc1cccc(Cl)c1`, the activity change, less the hit threshold is -21.7%.

Consider `Cc1ccc(NC(=O)COc2cccnc2[N+](=O)[O-])cc1S(=O)(=O)N1CCOCC1`, for which the activity change, less the hit threshold is -18.2%. Consider `CCn1c(SCC(N)=O)nc2sc3c(c2c1=O)CCCC3`, for which the activity change, less the hit threshold is 31.2% (active). For the compound `CCC(C)C(NC(=O)C(C)NC(=O)CNC(=O)CNC(=O)OCc1ccccc1)C(=O)OC` (configuration not stated), the activity change, less the hit threshold was -19.3%. `CCCN(CC1CC1)C(=S)Nc1ccccc1F`: the activity change, less the hit threshold is -17.8%. For `Cc1cc(NC(=O)CSc2nnc(Nc3ccccc3)s2)no1`, the activity change, less the hit threshold was -25.4%. On to `COc1cccc(N2CC(C(=O)Nc3nnc(SCC(=O)NCC4CCCO4)s3)CC2=O)c1` (configuration not stated), for which the activity change, less the hit threshold is -12.6%. As for `Cc1ccccc1NC(=O)C(=O)NNC(=O)COc1ccc2ccccc2c1`, the activity change, less the hit threshold is 33.6% (active). Regarding `CNC(=O)c1ccc(NC(=O)CN2c3cccc4cccc(c34)S2(=O)=O)cc1`, the activity change, less the hit threshold was -18.1%.

On to `CCC1CCCCN1C(=S)NC(=O)c1cccs1` (configuration not stated), for which the activity change, less the hit threshold was -4.1%. Turning to `S=c1[nH]c(-c2ccc(Cl)cc2)cs1`, the activity change, less the hit threshold is 119% (active). With `O=C(C[n+]1ccccc1)N/N=C/c1ccc(Cl)c(Cl)c1`, the activity change, less the hit threshold was -28.9%.

With `O=C(CC1NCCNC1=O)Nc1ccc([N+](=O)[O-])cc1` (configuration not stated), the activity change, less the hit threshold is -27.7%. Turning to `CC(=O)C1=C(C)NC(=O)NC1/C=C/c1ccccc1` (configuration not stated), the activity change, less the hit threshold was -23%. Under `O=C(NCCCN1CCCC1=O)c1ccc(OC(F)(F)F)cc1` stands -19.5%. Consider `Cc1nn(-c2ccccc2)c(Cl)c1/C=C1\SC(=S)NC1=O`, for which the activity change, less the hit threshold is 60.1% (active). On to `NC(=O)c1nsc(C(=O)N(CC(=O)NCc2ccccc2)c2ccc(F)cc2)c1N`, for which the activity change, less the hit threshold was -23.6%. On to `CCOC(=O)C(=CNc1cc(C)nn1C(C)(C)C)C(=O)OCC`, for which the activity change, less the hit threshold was -8.9%.

For the compound `CCC1CCc2c(sc(NC(=O)C3CC=CCC3C(=O)O)c2C#N)C1` (configuration not stated), the activity change, less the hit threshold was 1.4% (active). Under `COc1ccc2nc(-n3c(O)c(C4=c5ccccc5=NC4=O)[nH]c3=S)sc2c1` stands -16.8%. For the compound `Cn1cc(CCC(=O)N2CCCC(Nc3ccc(F)cc3)C2)cn1` (configuration not stated), the activity change, less the hit threshold was -23.8%. In the case of `Cn1c(=O)c(-c2cc(=O)[nH][nH]2)c(O)c2ccccc21`, the activity change, less the hit threshold was -13.7%. Turning to `C/C(=N\N1CCN(C2c3ccccc3-c3ccccc32)CC1)c1ccncc1`, the activity change, less the hit threshold is -19.2%. Regarding `Cc1cccc(C)c1NC(=O)Cn1cnc2c(=O)n(C)c(=O)n(C)c21`, the activity change, less the hit threshold was -15.2%. As to `CCCN(CCC)C(=S)NC(=O)c1ccc(Cl)cc1Cl`, the activity change, less the hit threshold is 55% (active). For `c1ccc(Cn2ncc3c(N4CCN(C(c5ccccc5)c5ccccc5)CC4)ncnc32)cc1`, the activity change, less the hit threshold was -29.3%. As for `Cc1sc2nc[nH]c(=S)c2c1-c1ccccc1`, the activity change, less the hit threshold is 41.3% (active).

In the case of `Nn1c(SCC(=O)Nc2ccc(F)cc2)nnc1C1CCCCC1`, the activity change, less the hit threshold is -23.5%. On to `CCOC(=O)N1CCN(C(=O)CN(c2ccc(OCC)cc2)S(C)(=O)=O)CC1`, for which the activity change, less the hit threshold is -17.4%. For `CCc1ccc(NC(=O)C(=O)NNC(=O)c2cccc(OC)c2)cc1` the value was 62.3% (active); for `CC(C)NC(=S)N/N=C/c1ccc(C(C)(C)C)cc1`, -8.8%. `Cc1cc(C)cc(NC(=O)CSc2nnc(CN3CCOCC3)n2C)c1`: the activity change, less the hit threshold is 27.2% (active). On to `Cc1ccc(/C=C/C(=O)C2C(=O)c3ccccc3C2=O)cc1`, for which the activity change, less the hit threshold was 48.1% (active).

The values above are taken from PubChem BioAssay AID1942 (Johns Hopkins Ion Channel Center, 2009).
